Tested on: Plasmodium falciparum NF54 gametocytes
Test: viability index relative to DMSO control (fraction); higher = less gametocyte killing
Conditions: 12.5 µM, incubation time: 72 h
Procedure, shortened: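 P. falciparum NF54 gametocytes at stages I–V were treated with compound at 12.5 µM for 72 hr at 37°C under low oxygen in serum-containing medium (0.50% gametocytemia, 1.25% hematocrit), then stained with MitoTracker Red CMXRos and imaged in serum-free medium containing 500 nM dye. The viability index is the gametocyte particle count divided by the plate mean of solvent-only wells.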

[1] = gametocyte stage: Stage I viability index
[2] = gametocyte stage: Stage II viability index
[3] = gametocyte stage: Stage III viability index
[4] = gametocyte stage: Stage IV viability index
[5] = gametocyte stage: Stage V viability index

SMILES | viability index [1] | viability index [2] | viability index [3] | viability index [4] | viability index [5]
Cc1ccc(-c2nc3ccccc3o2)cc1NCc1cc(Cc2ccccc2)ccc1O | 0.0201 | 0.0666 | 0.389 | 0.513 | 0.792
O=C(NCCCN1CCC(N2CCCCC2)CC1)C1=Cc2cc(Br)ccc2OC1 | 0.0935 | 0.427 | 0.742 | 0.699 | 0.312
N=c1c2ccccc2nnn1-c1cccc(C(F)(F)F)c1 | 0.988 | 0.714 | 1.02 | 0.785 | 0.87
CCOC(=O)C1=C(C)N=c2sc(=Cc3ccccc3O)c(=O)n2C1c1ccc(OC)c2ccccc12 (stereo not given) | 0.0358 | 0.06 | 0.197 | 0.468 | 0.481
OCCNc1nc(Nc2ccc(Cl)c(Cl)c2)nc2ccccc12 | 0.0254 | 0.246 | 0.665 | 0.484 | 0.442
CCn1nc(-c2ccc(C(=O)OC)cc2)nc2c(=O)n(C)c(=O)nc1-2 | 0.15 | 0.284 | 0.103 | 0.0365 | 0.044
CCN(CC)CCNc1ccnc2cc3ccccc3cc12 | 0.0323 | 0.0591 | 0.106 | 0.0475 | 0.039
COc1ccc(CNC2CCN(c3ccc(NC(=O)c4cccc(Cl)c4)cc3)CC2)cc1OC | 0.0586 | 0.532 | 0.652 | 0.79 | 0.758
COc1ccc(OC)c(C2C3=C(CC(C)(C)CC3=O)N(c3ccc(Cl)c(Cl)c3)C3=C2C(=O)CC(C)(C)C3)c1 | 0.713 | 0.88 | 0.807 | 0.807 | 0.623
CCCCCCC(O)(c1ccc(F)cc1)C(CN1CCOCC1)c1ccccc1 (stereo not given) | 0.871 | 0.694 | 0.879 | 0.93 | 0.831
Cc1ccc(C)c(Cn2c(N3CCC(C(=O)NCc4cccs4)CC3)nc3ccccc32)c1 | 0.741 | 0.378 | 0.438 | 0.342 | 0.221
CCN(Cc1ccccc1)C1CCN(Cc2cc(Br)ccc2O)CC1 | 0.0376 | 0.132 | 0.573 | 0.617 | 0.659
CCN(CC)CCn1c(=N)n(CC(O)c2ccc(Cl)c(Cl)c2)c2ccccc21 (stereo not given) | 0.00552 | 0.057 | 0.0608 | 0.0851 | 0.121
O=C(Nc1ccc(Cl)cc1)N1CCN(c2ccc3nncn3n2)CC1 | 0.865 | 1.02 | 1.15 | 1.14 | 1.11
CCOc1ccc(C2N(C)c3ccccc3N2C)cc1 | 0.996 | 1.03 | 1.08 | 0.985 | 0.901
CCC(c1ccccc1)c1nn2c(-c3cccs3)nnc2s1 (stereo not given) | 1.04 | 0.992 | 1.07 | 0.875 | 0.725
COc1ccc(C(=O)Nc2ccc(Cl)cc2C(=O)Nc2ccncc2)cc1 | 0.0232 | 0.557 | 0.915 | 0.763 | 0.692
COc1ccc(C(C)=O)cc1N1C(=O)C2C(C1=O)C1(c3ccccc3)C(=O)C2(c2ccccc2)C(c2ccc(C)cc2)=C1c1ccc(C)cc1 (stereo not given) | 1.04 | 0.933 | 1.01 | 0.824 | 0.923
N=c1n(CCN2CCCCC2)c2ccccc2n1CC(O)c1cccc(Br)c1 (stereo not given) | 0.0133 | 0.056 | 0.133 | 0.267 | 0.341
Oc1ccc(-c2nc(-c3ccc4oc5ccc(-c6[nH]c(-c7ccc(O)cc7)nc6-c6ccccc6)cc5c4c3)c(-c3ccccc3)[nH]2)cc1 | 0.000874 | 0 | 0 | 0 | 0.013

SMILES | viability index [1] | viability index [2] | viability index [3] | viability index [4] | viability index [5]
CCN(CC)CCCNc1nc(-c2ccc(Cl)cc2)nc2ccccc12 | 0.693 | 0.751 | 1.01 | 0.903 | 0.956
CCC(O)c1ccc(Br)cc1NC(=O)c1cccc(Cl)c1 (stereo not given) | 0.0243 | 0.196 | 0.598 | 0.729 | 0.582
CCOC(=O)C1(Cc2ccccc2)CCN(Cc2cccc(OC)c2O)CC1 | 0.0586 | 0.0716 | 0.404 | 0.522 | 0.649
Clc1cc(Br)ccc1-c1ccc(CNCC2CCNCC2)o1 | 0.0166 | 0.0135 | 0.0099 | 0.0152 | 0.033
CCc1c(C)c(=N)c2ccccc2n1C | 0.725 | 1.01 | 1.24 | 0.988 | 0.791
COc1nc(Nc2ccc(C(C)C)cc2)nc(OC)n1 | 1.18 | 0.871 | 0.965 | 1.06 | 0.967
Oc1ccc2ccccc2c1CNc1nc2ccccc2[nH]1 | 0.0376 | 0.182 | 0.512 | 0.462 | 0.273
Cc1ccc2c(C)nc(Nc3nc(C)cc(-c4ccccc4)n3)nc2c1 | 0.169 | 0.3 | 0.318 | 0.231 | 0.0519
COc1ccc(C2c3ccc4ccccc4c3Oc3ncn(CCCn4ccnc4)c(=N)c32)cc1OC (stereo not given) | 0.0122 | 0.231 | 0.441 | 0.547 | 0.429
CCOc1cccc2sc(N(Cc3cccnc3)C(=O)C3CCCCC3)nc12 | 0.478 | 0.691 | 1.09 | 0.951 | 0.989
O=C(Nc1cccc(-c2nc3ccccc3[nH]2)c1)c1cccc(NC(=O)c2ccco2)c1 | 0.424 | 0.771 | 1.01 | 0.857 | 0.868
COc1ccc(Br)cc1C1Nc2ccc3ccccc3c2C2=C1C(=O)CC(c1ccccc1)C2 (stereo not given) | 0.44 | 0.729 | 0.873 | 0.939 | 1.05
Brc1ccc(Nc2nc3ccccc3nc2Nc2ccc(Br)cc2)cc1 | 0.0192 | 0.00916 | 0.0204 | 0.0222 | 0.104
COc1ccc(-c2cn3c(C(=O)Nc4ccccc4Cl)c(-c4ccccc4)c4c3n2CCCC4)cc1 | 0.673 | 0.531 | 0.719 | 0.794 | 0.779
Cc1sc(NC(=O)c2ccccc2)c(C(c2cccs2)N2CCN(c3ccccc3)CC2)c1C (stereo not given) | 1 | 0.74 | 0.905 | 0.753 | 0.545
CCOC(=O)C1=C(C)N=c2sc(=Cc3cc(Cl)ccc3O)c(=O)n2C1c1ccc(OC)cc1 (stereo not given) | 0.0559 | 0.0966 | 0.137 | 0.171 | 0.416
COc1cccc(C2(C)Nc3ccccc3-c3nc4ccccc4n32)c1 (stereo not given) | 0.113 | 0.0986 | 0.198 | 0.465 | 0.154
Oc1ccccc1CN1CCC2(CCCN(Cc3ccccc3F)C2)C1 (stereo not given) | 0.0166 | 0.161 | 0.509 | 0.657 | 1.07
OC(CNC1CCCCC1)Cn1c2ccc(I)cc2c2cc(I)ccc21 (stereo not given) | 0.116 | 0.0916 | 0.122 | 0.168 | 0.13
CN1CCN(c2ncnc3c2[nH]c2ccc(Cl)cc23)CC1 | 0.263 | 0.577 | 0.92 | 1.04 | 0.935

SMILES | viability index [1] | viability index [2] | viability index [3] | viability index [4] | viability index [5]
CC(C)=CCN1CCC(C(=O)Nc2ccc(-c3nc4ccccc4[nH]3)cc2)CC1 | 0.0674 | 0.525 | 0.921 | 0.912 | 0.967
COc1ccc(CNC(=O)c2cc3c(=O)n4ccccc4nc3n(CCc3ccccc3)c2=N)cc1 | 0.254 | 0.499 | 0.826 | 0.946 | 1.01
O=C(Nc1ccc(-c2nc3ccccc3[nH]2)cc1)c1ccc(Cl)c(Cl)c1 | 0.129 | 0.564 | 0.894 | 0.978 | 0.727
Cc1ccc(C(=O)c2oc3ccc4c(C)cc(=O)oc4c3c2C)cc1 | 1.1 | 0.932 | 0.905 | 1.04 | 1.08
CN1c2ccccc2N(C)C1c1ccc2c(c1)OCO2 | 0.952 | 0.862 | 1.05 | 0.964 | 1.03
O=C(Nc1ccc(Br)cc1)Nc1cccc(Cl)c1 | 0.341 | 0.542 | 0.816 | 0.936 | 0.451
CCOC(=O)c1c(C)n(-c2ccc(Cl)cc2)c2ccc(OC(=O)C=Cc3ccccc3)cc12 | 0.708 | 0.792 | 1.01 | 0.964 | 0.978
COc1ccc(-c2nonc2NC(=O)c2cccc(Cl)c2)cc1OC | 0.27 | 0.207 | 0.505 | 0.684 | 0.187
O=C(Nc1cccc(C2=NCCN2)c1)Nc1cccc(C2=NCCN2)c1 | 0.565 | 0.718 | 0.773 | 0.908 | 0.818
Cc1cc(N2CCN(C3CCCC3)CC2)n2c(nc3ccccc32)c1C#N | 0.833 | 0.875 | 1.15 | 1.02 | 1
CN(C)c1ccc(N=Cc2ccc(N3CCOCC3)cc2)cc1 | 0.955 | 0.834 | 0.927 | 1.01 | 0.896
c1ccc(C2=Nc3ccccc3N=C(c3ccccc3)c3ccccc32)cc1 | 0.0839 | 0.0541 | 0.0543 | 0.123 | 0.0909
CCOc1ccc(-n2cc(-c3ccccc3)c3c(SCc4cc(C)ccc4C)ncnc32)cc1 | 1.12 | 0.908 | 0.934 | 1.03 | 1.03
COc1ccc2sc(N(Cc3cccnc3)C(=O)c3ccc(C#N)cc3)nc2c1 | 1.05 | 0.773 | 0.995 | 0.934 | 1.16
O=C(NC1CCCCC1)C(c1cccs1)N(CCc1ccccc1)C(=O)c1ccco1 (stereo not given) | 0.98 | 0.838 | 1 | 1.04 | 0.961
Oc1c2c(nc3ccccc13)CCCC2 | 0.828 | 0.959 | 0.985 | 0.87 | 0.961
COc1ccc(Nc2nc(NN=Cc3ccc(O)cc3)nc(Nc3ccc([N+](=O)[O-])cc3)n2)cc1 | 0.00437 | 0.05 | 0.233 | 0.142 | 0
CCOC(=O)C1=CN(C)C=C(C(=O)OCC)C1c1cc(Br)c(OCC)c(OC)c1 | 0.042 | 0.0216 | 0.0421 | 0.161 | 0.117
O=C(NCC1Cc2cccc(-c3ccncc3)c2O1)c1csc2c1CCCC2 (stereo not given) | 1.09 | 1.09 | 0.945 | 1.04 | 1.11
CC(C)CCNCC(O)Cn1c2ccccc2c2ccccc21 (stereo not given) | 0.0507 | 0.0691 | 0.0706 | 0.193 | 0.0779

— the supplement of paper PMC4723716
